# Numbering of substitutions follows the chain as printed.
# Assays:
# Assay in all cases: PBM; 200 nM protein, PBS
# Conditions in all cases: dsDNA, one strand shown
# VAX1 [1] = target: VAX1 (Homo sapiens, UniProt Q5SQQ9 86-172)
# VAX1 [2] = target: VAX1 (Homo sapiens, UniProt Q5SQQ9 86-172, T142I)
# VAX1 [3] = target: VAX1 (Homo sapiens, UniProt Q5SQQ9 86-172, K157R)
# HOXA7 [4] = target: HOXA7 (Homo sapiens, UniProt P31268 116-202)
# HOXB6 [5] = target: HOXB6 (Homo sapiens, UniProt P17509 132-218, K202E)
# HOXB6 (Homo sapiens, UniProt P17509 132-218, K202E), sequence (P17509 132-218 K202E): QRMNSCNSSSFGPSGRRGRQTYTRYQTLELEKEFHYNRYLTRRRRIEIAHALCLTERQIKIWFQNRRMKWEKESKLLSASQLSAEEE
# HOXA7 [6] = target: HOXA7 (Homo sapiens, UniProt P31268 116-202, W177C)
# HOXA7 (Homo sapiens, UniProt P31268 116-202, W177C), sequence (P31268 116-202 W177C): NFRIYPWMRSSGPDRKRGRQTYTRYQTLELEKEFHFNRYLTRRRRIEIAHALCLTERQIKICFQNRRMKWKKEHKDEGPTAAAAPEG
# HOXB6 [7] = target: HOXB6 (Homo sapiens, UniProt P17509 132-218)
# HOXB6 (Homo sapiens, UniProt P17509 132-218), sequence (P17509 132-218): as the sequence (P17509 132-218 K202E) above, with E71K counted along it
# VENTX [8] = target: T1, VENTX (Homo sapiens, UniProt O95231 78-163, R121Q)
# T1 sequence: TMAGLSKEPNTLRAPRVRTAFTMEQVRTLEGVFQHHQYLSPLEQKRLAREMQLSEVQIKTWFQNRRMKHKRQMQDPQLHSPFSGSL
# VENTX [9] = target: T2, VENTX (Homo sapiens, UniProt O95231 78-163, Y115F)
# T2 sequence: T1 sequence with Y38F, Q44R
# PAX4 [10] = target: T3, PAX4 (Homo sapiens, UniProt O43316 9-242, F177V)
# T3 sequence: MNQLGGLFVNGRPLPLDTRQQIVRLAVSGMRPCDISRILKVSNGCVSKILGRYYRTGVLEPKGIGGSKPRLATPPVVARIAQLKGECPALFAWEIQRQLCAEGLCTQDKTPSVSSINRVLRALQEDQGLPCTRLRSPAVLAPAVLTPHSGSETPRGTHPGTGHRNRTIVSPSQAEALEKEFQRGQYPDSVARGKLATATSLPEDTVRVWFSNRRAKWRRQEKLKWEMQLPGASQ
# PAX4 [11] = target: T4, PAX4 (Homo sapiens, UniProt O43316 9-242, F177Y)
# T4 sequence: T3 sequence with V169Y
# ALX3 [12] = target: ALX3 (Homo sapiens, UniProt O95076 139-225, N203Q)
# ALX3 (Homo sapiens, UniProt O95076 139-225, N203Q), sequence (O95076 139-225 N203Q): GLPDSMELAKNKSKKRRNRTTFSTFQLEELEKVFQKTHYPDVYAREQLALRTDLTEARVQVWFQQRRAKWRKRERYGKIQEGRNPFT
# ALX3 [13] = target: ALX3 (Homo sapiens, UniProt O95076 139-225)
# ALX3 (Homo sapiens, UniProt O95076 139-225), sequence (O95076 139-225): as the sequence (O95076 139-225 N203Q) above, with Q65N counted along it
# ALX3 [14] = target: ALX3 (Homo sapiens, UniProt O95076 139-225, N203S)
# ALX3 (Homo sapiens, UniProt O95076 139-225, N203S), sequence (O95076 139-225 N203S): as the sequence (O95076 139-225 N203Q) above, with Q65S counted along it
# HOXA2 [15] = target: HOXA2 (Homo sapiens, UniProt O43364 129-215, R185T)
# HOXA2 (Homo sapiens, UniProt O43364 129-215, R185T), sequence (O43364 129-215 R185T): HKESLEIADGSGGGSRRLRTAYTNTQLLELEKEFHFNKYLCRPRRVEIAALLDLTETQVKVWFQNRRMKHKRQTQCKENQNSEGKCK
# HOXA2 [16] = target: HOXA2 (Homo sapiens, UniProt O43364 129-215, R185K)
# HOXA2 (Homo sapiens, UniProt O43364 129-215, R185K), sequence (O43364 129-215 R185K): as the sequence (O43364 129-215 R185T) above, with T57K counted along it
# HOXA2 [17] = target: HOXA2 (Homo sapiens, UniProt O43364 129-215, Y150S)
# HOXA2 (Homo sapiens, UniProt O43364 129-215, Y150S), sequence (O43364 129-215 Y150S): as the sequence (O43364 129-215 R185T) above, with Y22S, T57R counted along it
# HOXA2 [18] = target: HOXA2 (Homo sapiens, UniProt O43364 129-215)
# HOXA2 (Homo sapiens, UniProt O43364 129-215), sequence (O43364 129-215): as the sequence (O43364 129-215 R185T) above, with T57R counted along it
# HOXA4 = HOXA4 (Homo sapiens, UniProt Q00056 201-287, W262F)
# HOXA4, sequence (Q00056 201-287 W262F): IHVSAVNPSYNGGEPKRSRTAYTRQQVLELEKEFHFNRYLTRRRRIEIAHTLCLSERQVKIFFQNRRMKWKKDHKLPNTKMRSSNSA
# HOXA7 (Homo sapiens, UniProt P31268 116-202), sequence (P31268 116-202): as the sequence (P31268 116-202 W177C) above, with C62W counted along it
# VAX1 (Homo sapiens, UniProt Q5SQQ9 86-172, T142I), sequence (Q5SQQ9 86-172 T142I): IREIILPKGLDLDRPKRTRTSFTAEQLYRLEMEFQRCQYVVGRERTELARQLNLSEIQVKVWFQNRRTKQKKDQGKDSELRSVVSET
# VAX1 (Homo sapiens, UniProt Q5SQQ9 86-172, K157R), sequence (Q5SQQ9 86-172 K157R): as the sequence (Q5SQQ9 86-172 T142I) above, with I57T, K72R counted along it
# VAX1 (Homo sapiens, UniProt Q5SQQ9 86-172), sequence (Q5SQQ9 86-172): as the sequence (Q5SQQ9 86-172 T142I) above, with I57T counted along it
sequence,measurement,setting,value
CCAGCGCA,binding signal,VAX1 [1],"7.28 upbm affinity estimate (log intensity, higher = more binding, comparable within an allelic series)"
same,binding signal,VAX1 [2],"7.16 upbm affinity estimate (log intensity, higher = more binding, comparable within an allelic series)"
same,binding signal,VAX1 [3],"7.39 upbm affinity estimate (log intensity, higher = more binding, comparable within an allelic series)"
GCAATTAC,binding signal,HOXA7 [4],"11.2 upbm affinity estimate (log intensity, higher = more binding, comparable within an allelic series)"
same,binding signal,HOXB6 [5],"9.75 upbm affinity estimate (log intensity, higher = more binding, comparable within an allelic series)"
same,binding signal,HOXA7 [6],"8.74 upbm affinity estimate (log intensity, higher = more binding, comparable within an allelic series)"
same,binding signal,HOXB6 [7],"11.7 upbm affinity estimate (log intensity, higher = more binding, comparable within an allelic series)"
CGACGCGA,binding signal,VENTX [8],"7.97 upbm affinity estimate (log intensity, higher = more binding, comparable within an allelic series)"
same,binding signal,VENTX [9],"8.13 upbm affinity estimate (log intensity, higher = more binding, comparable within an allelic series)"
CGATTATC,binding signal,VENTX [8],"10.6 upbm affinity estimate (log intensity, higher = more binding, comparable within an allelic series)"
same,binding signal,VENTX [9],"10.6 upbm affinity estimate (log intensity, higher = more binding, comparable within an allelic series)"
AGAGCGCG,binding signal,PAX4 [10],"9.32 upbm affinity estimate (log intensity, higher = more binding, comparable within an allelic series)"
same,binding signal,PAX4 [11],"9.31 upbm affinity estimate (log intensity, higher = more binding, comparable within an allelic series)"
CCGTAGGC,binding signal,HOXA7 [4],"8.48 upbm affinity estimate (log intensity, higher = more binding, comparable within an allelic series)"
same,binding signal,HOXA7 [6],"8.4 upbm affinity estimate (log intensity, higher = more binding, comparable within an allelic series)"
CCCCCAGC,binding signal,VENTX [8],"7.89 upbm affinity estimate (log intensity, higher = more binding, comparable within an allelic series)"
same,binding signal,HOXA7 [4],"8.08 upbm affinity estimate (log intensity, higher = more binding, comparable within an allelic series)"
same,binding signal,VENTX [9],"7.96 upbm affinity estimate (log intensity, higher = more binding, comparable within an allelic series)"
same,binding signal,VAX1 [1],"7.08 upbm affinity estimate (log intensity, higher = more binding, comparable within an allelic series)"
same,binding signal,VAX1 [2],"7.15 upbm affinity estimate (log intensity, higher = more binding, comparable within an allelic series)"
same,binding signal,HOXA7 [6],"8.17 upbm affinity estimate (log intensity, higher = more binding, comparable within an allelic series)"
same,binding signal,VAX1 [3],"6.96 upbm affinity estimate (log intensity, higher = more binding, comparable within an allelic series)"
CCGAGCCG,binding signal,HOXA7 [4],"8.34 upbm affinity estimate (log intensity, higher = more binding, comparable within an allelic series)"
same,binding signal,ALX3 [12],"7.62 upbm affinity estimate (log intensity, higher = more binding, comparable within an allelic series)"
same,binding signal,ALX3 [13],"7.46 upbm affinity estimate (log intensity, higher = more binding, comparable within an allelic series)"
same,binding signal,HOXA7 [6],"8.22 upbm affinity estimate (log intensity, higher = more binding, comparable within an allelic series)"
same,binding signal,ALX3 [14],"7.67 upbm affinity estimate (log intensity, higher = more binding, comparable within an allelic series)"
CAGCCAGG,binding signal,VENTX [8],"8.2 upbm affinity estimate (log intensity, higher = more binding, comparable within an allelic series)"
same,binding signal,VENTX [9],"8.16 upbm affinity estimate (log intensity, higher = more binding, comparable within an allelic series)"
GCCAGACC,binding signal,HOXA2 [15],"7.3 upbm affinity estimate (log intensity, higher = more binding, comparable within an allelic series)"
same,binding signal,HOXA2 [16],"10.5 upbm affinity estimate (log intensity, higher = more binding, comparable within an allelic series)"
same,binding signal,PAX4 [10],"9.2 upbm affinity estimate (log intensity, higher = more binding, comparable within an allelic series)"
same,binding signal,PAX4 [11],"9.19 upbm affinity estimate (log intensity, higher = more binding, comparable within an allelic series)"
same,binding signal,HOXA2 [17],"10.4 upbm affinity estimate (log intensity, higher = more binding, comparable within an allelic series)"
same,binding signal,HOXA2 [18],"7.38 upbm affinity estimate (log intensity, higher = more binding, comparable within an allelic series)"
AATTATTA,binding signal,HOXA7 [4],"11.3 upbm affinity estimate (log intensity, higher = more binding, comparable within an allelic series)"
same,binding signal,HOXB6 [5],"10.1 upbm affinity estimate (log intensity, higher = more binding, comparable within an allelic series)"
same,binding signal,ALX3 [12],"8.58 upbm affinity estimate (log intensity, higher = more binding, comparable within an allelic series)"
same,binding signal,ALX3 [13],"12.3 upbm affinity estimate (log intensity, higher = more binding, comparable within an allelic series)"
same,binding signal,PAX4 [11],"10.9 upbm affinity estimate (log intensity, higher = more binding, comparable within an allelic series)"
same,binding signal,VAX1 [2],"12.3 upbm affinity estimate (log intensity, higher = more binding, comparable within an allelic series)"
same,binding signal,HOXA7 [6],"8.91 upbm affinity estimate (log intensity, higher = more binding, comparable within an allelic series)"
same,binding signal,HOXA4,"11.5 upbm affinity estimate (log intensity, higher = more binding, comparable within an allelic series)"
same,binding signal,ALX3 [14],"8.68 upbm affinity estimate (log intensity, higher = more binding, comparable within an allelic series)"
same,binding signal,HOXB6 [7],"11.8 upbm affinity estimate (log intensity, higher = more binding, comparable within an allelic series)"
CCGCCCCC,binding signal,VENTX [8],"8.05 upbm affinity estimate (log intensity, higher = more binding, comparable within an allelic series)"
same,binding signal,VENTX [9],"7.95 upbm affinity estimate (log intensity, higher = more binding, comparable within an allelic series)"
same,binding signal,HOXB6 [5],"8.84 upbm affinity estimate (log intensity, higher = more binding, comparable within an allelic series)"
same,binding signal,HOXA2 [15],"6.99 upbm affinity estimate (log intensity, higher = more binding, comparable within an allelic series)"
same,binding signal,HOXA2 [16],"9.92 upbm affinity estimate (log intensity, higher = more binding, comparable within an allelic series)"
same,binding signal,HOXA2 [17],"10.2 upbm affinity estimate (log intensity, higher = more binding, comparable within an allelic series)"
same,binding signal,HOXA2 [18],"6.94 upbm affinity estimate (log intensity, higher = more binding, comparable within an allelic series)"
same,binding signal,HOXB6 [7],"8.81 upbm affinity estimate (log intensity, higher = more binding, comparable within an allelic series)"
GAGCTGGC,binding signal,HOXA7 [4],"8.29 upbm affinity estimate (log intensity, higher = more binding, comparable within an allelic series)"
same,binding signal,HOXA7 [6],"8.35 upbm affinity estimate (log intensity, higher = more binding, comparable within an allelic series)"
